Inconclusive results are not listed. Entries that show only a call come without a potency. The source made the active and inactive calls. The call rests on the fitted dose curve; in most records, active means well fitted cell-killing curve with a large enough effect in the repeat runs; inconclusive means weak or mixed curves, or effect the other way; inactive means no such curve, though single readings can be large or run the other way.

This assay is described as follows: qHTS assay to identify small molecule agonists of the vitamin D receptor (VDR) signaling pathway - cell viability counter screen (AID 743224). Further: nearly all actives have a fitted effect of over 50% in size. Conditions: VDR-bla HEK293T viability, CellTiter-Glo luminescence, 16 h; series mostly up to 62.6 µM. The source says:
U.S. Tox21 Program National Center for Advancing Translational Sciences [NCATS] NIH Chemical Genomics Center [NCGC] U.S. Environmental Protection Agency [EPA] National Institutes of Environmental Health Sciences [NIEHS] National Toxicology Program [NTP] U.S. Food and Drug Administration [FDA] Tox21 Assay Overview: The vitamin D receptor (VDR), a member of nuclear hormone receptor superfamily, plays a critical role in calcium homeostasis and bone metabolism. It is also involved in cell differentiation and growth, and thrombogenicity. […] The cytotoxicity of the Tox21 compound library against the VDR-bla cell line was tested in parallel by measuring the cell viability using CellTiter-Glo assay (Promega, Madison, WI) in the same wells.
Tox21 Assay Protocol Summary: VDR-bla cells were dispensed at 2,000 cells/6 uL/well into black wall/clear-bottom 1536-well plates using a Multidrop Combi (Thermo Fisher Scientific, Waltham, MA) dispenser. After the assay plates were incubated at a 37C and 5% CO2 for 4 h, 23 nL of compounds dissolved in DMSO, positive controls or DMSO only was transferred to the assay plate by a Pintool station (Kalypsys, San Diego, CA). The plates were incubated at 37C and 5% CO2 for 16 h. After 1 uL of LiveBLAzerTM B/G FRET substrate was added using a Bioraptr Flying Reagent Dispenser (FRD) workstation (Beckman Coulter, Indianapolis, IN, USA), the plates were incubated at room temperature for 2 h, and fluorescence intensity was measured by an Envision plate reader (PerkinElmer, Shelton, CT). For cell viability readout that measures cytotoxicity, 3 ul/well of CellTiter-Glo reagent was added into the assay plates using a FRD. After 30 min incubation at room temperature, the luminescence intensity in the plates was measured using a ViewLux (PerkinElmer) plate reader.
(In general: qHTS replaces the single test concentration by a dilution series.)
As to `O=S(=O)(O)C(F)(F)C(F)(F)C(F)(F)C(F)(F)C(F)(F)C(F)(F)F`, the Potency result is “inactive”. In the case of `C#CCN1C(=O)COc2cc(F)c(N3C(=O)C4=C(CCCC4)C3=O)cc21`, the Potency result was “inactive”.

On to `N#CC(CCc1ccc(Cl)cc1)(Cn1cncn1)c1ccccc1` (stereo not given), for which the Potency result is “inactive”. For `O=[N+]([O-])c1ccc2c3c(cccc13)CC2` the value was “inactive”; for `CC(C=O)Cc1ccc2c(c1)OCO2` (stereo not given), “inactive”. As to `CCS(=O)(=O)CCSP(=O)(OC)OC`, the Potency result is “inactive”. Turning to `c1coc(-c2nc3ccccc3[nH]2)c1`, the Potency result was “inactive”. For `Clc1cccc(N2CCNCC2)c1` the value was “inactive”; for `Nc1ccccc1Cl`, “inactive”. Consider `COc1ccc(C(=O)N2CCCC2=O)cc1`, for which the Potency entry was “inactive”. As to `ClC(Br)Br`, the Potency result is “inactive”. Then `Cc1cccc(C#N)c1`, with “inactive”; and `CCCCCCBr`, with “inactive”. As to `CCC(=O)C(CCN(C)C)(c1ccccc1)c1ccccc1`, the Potency entry is “inactive”. As for `O=C(CCCN1CCC(n2c(=O)[nH]c3ccccc32)CC1)c1ccc(F)cc1`, the Potency result was “inactive”. On to `C[C@@H]1CN(C2CCC(C#N)(c3ccc(F)cc3)CC2)CC[C@]1(C(=O)O)c1ccccc1` (stereo not given in full), for which the Potency entry was “inactive”. For the molecule `N#Cc1ccncc1`, the Potency result was “inactive”.

With `CC(C1CC1)C(O)(Cn1cncn1)c1ccc(Cl)cc1` (stereo not given), the Potency entry is “inactive”. As to `COc1cc(OC)nc(NC(=O)NS(=O)(=O)c2ncccc2C(=O)N(C)C)n1`, the Potency result was “inactive”. Take `COc1cc(OC)nc(Sc2cccc(Cl)c2C(=O)O)n1`: the Potency entry was “inactive”.

Consider `O=C(O)c1ccc2[nH]cc(CCCCN3CC=C(c4ccccc4)CC3)c2c1`, for which the Potency entry is “inactive”. Take `Nc1c(Br)cc([N+](=O)[O-])cc1[N+](=O)[O-]`: the Potency result is “inactive”. For the molecule `CC(C)CC#N`, the Potency entry was “inactive”. As to `COC(=O)c1ccccc1S(=O)(=O)NC(=O)N(C)c1nc(C)nc(OC)n1`, the Potency entry was “inactive”. On to `CCC(=O)c1ccccc1`, for which the Potency result was “inactive”. For the molecule `[As]#[In]`, the Potency result is “inactive”. Then `Cc1nnc2n1-c1sc(CCC(=O)N3CCOCC3)cc1C(c1ccccc1Cl)=NC2`, with “inactive”; and `CCC(C)(C)c1cc(-n2nc3ccccc3n2)c(O)c(C(C)(C)CC)c1`, with “inactive”; and `CC(C)NCC(O)c1ccc(N)c(C#N)c1` (stereo not given), with “inactive”. For `CNNC` the value was “inactive”; for `O=C(NCO)NCO`, “inactive”; for `CCOC(=O)CP(=O)(OCC)OCC`, “inactive”.

Take `O=C(O)c1cccc(Cl)c1`: the Potency entry is “inactive”. As to `CCCCP(CCCC)CCCC`, the Potency result is “inactive”. On to `CC(N)=S`, for which the Potency entry was “inactive”. For `CC(C)[N+](=O)[O-]`, the Potency result was “inactive”. Then `COP(=S)(OC)Oc1ccc(S(N)(=O)=O)cc1`, with “inactive”; and `OC(c1ccc(F)cc1)(c1cncnc1)c1ccccc1Cl` (stereo not given), with “inactive”. On to `O=P(O)(Oc1ccccc1)Oc1ccccc1`, for which the Potency result was “inactive”. With `CC(C)(C)OC(=O)c1ncn2c1[C@@H]1CCCN1C(=O)c1c(Br)cccc1-2`, the Potency result is “inactive”.

For the origin of these results see PubChem BioAssay (Tox21).
